The values that follow come from PubChem BioAssay AID1458 (National Center for Advancing Translational Sciences (NCATS), 2008).

Molecules are shown by their SMILES. Among all 210,000 compounds or so, about 5,900 (2.8%) were called active. Another 5% or so got no clear call; they are omitted. This excerpt belongs to a sample that is enriched for actives. A number with no mark means an inactive call. Calls follow the shape of the dose curve; as a rule, active = well fitted activation curve with a large enough effect; inconclusive = small, poorly fitted or top-dose-only effect; inactive = no such curve, though single readings can be large or run the other way.
Potency is read from the fitted curve at half-maximal effect.

The nature of the test: qHTS Assay for Enhancers of SMN2 Splice Variant Expression. Also: nearly all actives have a fitted effect of over 55% in size. As to activity change, positive = activation: % of control where 0% means no effect. The note with it: HEK293 SMN2-luciferase splicing reporter, luminescence, 30-36 h; series mostly up to 46.1 µM; activity change, positive = activation: at the top concentration. In a few lines:
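qHTS luciferase splicing reporter: luminescence rises when SMN2 exon 7 is included in transfected HEK293 cells. Compound exposure lasted 30-36 h at 37C, with 4.5 mM final sodium butyrate as control, followed by a ONE-Glo read.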
(In general: In qHTS, concentration-response curves come from the screen itself.)
`CN(Cc1ccccc1)C(=O)c1cn(C)c2ccc(S(=O)(=O)N(C)C3CCCCC3)cc2c1=O`: the “activity change, positive = activation” value is -3.3%. Regarding `Cc1ccc(NC(=S)NCc2ccccc2Cl)c(C)c1`, the “activity change, positive = activation” value is 12.2%. `CC1CCCN(c2ccc(C(=O)NCCc3ccccc3)cn2)C1` (configuration not stated): the Potency is 11.2 µM (active). Consider `Cc1ccc(C(=O)CSc2nc3ccccc3c(=O)n2N)o1`, for which the Potency was 15.8 µM (active). In the case of `CCSc1nnc(NC(=O)c2ccc(C)cc2)s1`, the Potency was 14.1 µM (active). Regarding `CC(=O)Cc1nsc(NC(=O)c2csc3c2CCCC3)n1`, the “activity change, positive = activation” value was 4.95%. Consider `CCC1CCCCN1Cc1c(O)ccc2c(=O)c(Oc3ccccc3Cl)c(C(F)(F)F)oc12` (configuration not stated), for which the “activity change, positive = activation” value was -6.73%. As to `CCCCC12CN3CC(C)(CN(C1)C3c1ccc(O)c(OC)c1)C2=O` (configuration not stated), the “activity change, positive = activation” value is 1.53%.

Take `NC(=O)Cc1nc2scc(-c3ccc(Cl)cc3)c2c(=O)[nH]1`: the “activity change, positive = activation” value is -24.1%. In the case of `O=C(Nc1ccc(Cl)cn1)c1cnn2cccnc12`, the Potency was 11.2 µM (active). On to `O=C(c1ccc(Cl)cc1)n1nc(-c2cccnc2)nc1NCc1ccc(F)cc1`, for which the “activity change, positive = activation” value was 1.47%. For the compound `OCCNc1nc2ccccc2[nH]1`, the “activity change, positive = activation” value was -20.5%. On to `COC(=O)CSc1nc(C)c2ccc(OC)cc2n1`, for which the “activity change, positive = activation” value was -3.05%. Same read-out and setting: the value for `Cc1nn(Cc2ccccc2)c(Cl)c1C(=O)OC1CCOC1=O` (configuration not stated) was 15.5%; that for `Cc1cccc(NC(=O)CSc2nnc(-c3ccco3)o2)c1` was 13.2%; that for `O=C(NCCc1ccccc1)c1ccc2c(c1)N(Cc1ccccc1)C(=O)c1ccccc1S2(=O)=O` was 4.46%.

Consider `COc1ccc(C(=O)Nc2nonc2-c2ccc(OC)c(OC)c2)cc1Cl`, for which the “activity change, positive = activation” value was -19%. On to `C(=N\n1cnnc1)/c1cccnc1`, for which the “activity change, positive = activation” value was 3.41%. Regarding `O=C(Nc1ccccc1)c1cccnc1Nc1ccccc1`, the “activity change, positive = activation” value was -22.9%. Same read-out and setting: the value for `COc1ccccc1-c1noc(CSc2nnc(-c3ccccc3)n2-c2ccc(C)c(C)c2)n1` was 6.46%. As for `Cc1occc1C(=O)N1CCCc2ccccc21`, the “activity change, positive = activation” value was 23.4%.

With `CCCC(=O)Nc1ccc2oc(-c3ccc(O)c(Br)c3)nc2c1`, the Potency is 11.2 µM (active). As to `CCC(=O)N1CCc2cc(Br)cc(S(=O)(=O)CCC(=O)N3CCN(c4ccc(F)cc4)CC3)c21`, the “activity change, positive = activation” value was 10.4%. On to `Cc1cnc(NC(=O)C2CCCC2)s1`, for which the Potency was 14.1 µM (active). With `CCNC(=O)N1CCNC(=O)C1CC(=O)Nc1ccc(C(=O)OCC)cc1` (configuration not stated), the “activity change, positive = activation” value was -30.7%. On the same count and under the same terms, with `COc1cccc2cc(-c3nc(Cl)c4c5c(sc4n3)CC(C)CC5)c(=O)oc12` (configuration not stated) the figure was 7.63%. For the compound `COc1ccccc1-c1nnc(NC(=O)c2ccc3ncsc3c2)o1`, the Potency was 14.1 µM (active). With `COc1ccc(-c2nc3nc(C)cc(C)n3c2Nc2c(C)cccc2C)cc1`, the “activity change, positive = activation” value was 6.57%. As to `O=C(CSc1ccc(-c2cccs2)nn1)Nc1ccccc1F`, the “activity change, positive = activation” value was -18.9%.

On to `Cc1ccsc1C(=O)N/N=C/c1ccc([N+](=O)[O-])cc1`, for which the Potency is 12.6 µM (active). As to `CCOc1cc(NC(=O)c2ccccn2)c(OCC)cc1NC(=O)c1ccc(OC)cc1`, the “activity change, positive = activation” value was -2.18%. In the case of `CCCCOc1ccc(C(=O)Nc2cccc(-c3nc4ccccc4o3)c2C)cc1`, the “activity change, positive = activation” value is -5.83%. As to `O=C(c1ccc2c(c1)N(Cc1ccc(Cl)cc1)C(=O)c1ccccc1S2(=O)=O)N1CCCCC1`, the “activity change, positive = activation” value was -11.6%. The same measure, in the same setting: the value for `O=C(Nc1ccc(Cl)cn1)Nc1cccs1` was 13.8%; that for `O=C(Nc1nc(-c2ccncc2)cs1)C1COc2ccccc2O1` (configuration not stated) was 14.3%. On to `O=C(CSc1oc(-c2ccccc2)nc1S(=O)(=O)c1ccc(Br)cc1)NC1CCCCC1`, for which the “activity change, positive = activation” value was -5.27%.

For `O=C1NC(Nc2nc3ccccc3s2)(C(F)(F)F)C(=O)N1C1CCCCC1` (configuration not stated), the “activity change, positive = activation” value is 9.35%. Same read-out and setting: with `Cc1ccc(Cn2c(CCCNC(=O)C3CCCCC3)nc3ccccc32)cc1` the figure was -19.1%; with `O=C(OCc1nnc(-c2ccccc2)o1)c1ccc2c(c1)C(=O)N(CCc1ccccc1)C2=O`, 27.8%. As for `CC(C)C(=O)Nc1ccc(C(=O)NNC(=O)c2cccs2)cc1`, the “activity change, positive = activation” value was 15.1%. On to `COc1ccccc1CNC(=O)c1ccc(NC(=O)N2CC(C)Sc3ccccc32)cc1` (configuration not stated), for which the “activity change, positive = activation” value is -0.38%. Turning to `COc1ccc(CCNC(=O)c2cc(=O)c3c(C)cc(C)cc3o2)cc1OC`, the “activity change, positive = activation” value is 3.1%. On to `Cc1ccc(S(=O)(=O)N(NC2=NS(=O)(=O)c3ccccc32)C(=O)c2ccccc2)cc1`, for which the “activity change, positive = activation” value was -33.5%. Turning to `O=C(CCCn1c(SCC(=O)c2ccc(F)cc2)nc2ccccc2c1=O)NCc1ccco1`, the “activity change, positive = activation” value was -22%.

On to `O=C(CSc1ncc(S(=O)(=O)c2ccc(Br)cc2)c(=O)[nH]1)Nc1ccc2c(c1)OCCO2`, for which the “activity change, positive = activation” value is -4.42%. Regarding `COc1ccc(CNC(=O)CS(=O)Cc2nc(-c3cccc(C)c3)oc2C)cc1` (configuration not stated), the “activity change, positive = activation” value is -5.97%. For the compound `Cc1[nH]c2ccccc2c1SCC(=O)Nc1nccs1`, the Potency was 25.1 µM (active). Consider `COc1ccccc1OCc1nc2ccccc2s1`, for which the Potency is 3.16 µM (active). As to `COc1cccc(C(=O)Nc2nc3ccc(S(C)(=O)=O)cc3s2)c1`, the “activity change, positive = activation” value is 18%. For the compound `O=c1c(-c2ccccc2)coc2cc(O)ccc12`, the Potency was 22.4 µM (active). On to `COc1c(Cl)cc(C(=O)Nc2ccc(Cl)cn2)cc1Cl`, for which the “activity change, positive = activation” value was 20.7%. In the case of `CCc1cccc(C)c1Nc1c(-c2ccc(N(C)C)cc2)nc2ncccn12`, the “activity change, positive = activation” value was 26%.
